Among the data in PubChem BioAssay (NCI) are growth values, retold here.

Test systems include EKVX NSCLC; SN12C renal; UO-31 renal; TK-10 renal; ACHN renal; CAKI-1 renal; A498 renal; CCRF-CEM leukemia; MOLT-4 leukemia; SR leukemia.
Holding throughout (assay): NCI-60 one-dose screen, 48 h (100 = growth as untreated, 0 = no growth, -100 = all killed)
What all share (conditions): 10 µM unless noted

Compounds without any hit were thinned out: in the full panel of roughly 83,000, 20% have a hit.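 Compound tested at a single concentration for 48 hours in 96-well plates; a percent growth value below 10 was scored as active.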 Unmarked numbers belong to inactive results. Activity calls are given as the source filed them.

Take `COc1cc2c(cc1OCCCCCn1c(-c3ccc(OCc4ccccc4)cc3)nc3cc(N4CCOCC4)ccc31)N=C[C@@H]1CCCN1C2=O`: the growth was 52.5% in the assay on EKVX NSCLC; 23.2% in the assay with SN12C renal; 0.0572% (active) in the assay with UO-31 renal; -13.3% (active) in the assay on TK-10 renal; -54.5% (active) in the assay with ACHN renal; 18.5% in the assay on CAKI-1 renal. Also, the growth with A498 renal is -74.7% (active); in the assay with CCRF-CEM leukemia it was 8.03% (active); in the assay with MOLT-4 leukemia it was 23.7%; in the assay with SR leukemia, 137%.
In the case of `COc1ccc2c(c1)C(=O)c1c-2c(OCCCN(C)C)nc2cc(Br)ccc12`, the growth with EKVX NSCLC is 61.8%; in the assay on SN12C renal, 62.2%; in the assay with UO-31 renal, -34.7% (active); with TK-10 renal it was 76.7%; in the assay with ACHN renal, 3.65% (active); in the assay with CAKI-1 renal, 69.6%. Further, the growth was 76.3% in the assay on A498 renal, -27.6% (active) with CCRF-CEM leukemia, 21.1% in the assay with MOLT-4 leukemia and -21.3% (active) in the assay on SR leukemia.
As to `C=C(C)[C@@H]1C[C@H](O)Cc2cc(Cl)cc(Cl)c2N1`, the growth with EKVX NSCLC is 84.3%; in the assay with SN12C renal, 96.9%; with UO-31 renal, 81.4%; in the assay on TK-10 renal it was 98.7%; with ACHN renal it was 95.9%; in the assay on CAKI-1 renal, 91.6%. Also, the growth with A498 renal was 87.2%; with CCRF-CEM leukemia, 103%; with MOLT-4 leukemia, 88.3%; in the assay on SR leukemia it was 108%.
`ClC1C2CC(c3ccccc32)C1Cl` (stereo not given): the growth with EKVX NSCLC is 123%; with SN12C renal, 102%; in the assay on UO-31 renal, 108%; in the assay on TK-10 renal, 108%; in the assay on ACHN renal it was 104%; with CAKI-1 renal it was 118%. Further, the growth in the assay with A498 renal was 92.4%; in the assay with CCRF-CEM leukemia, 96.8%; with MOLT-4 leukemia, 101%; in the assay with SR leukemia, 106%.
With `CC(C)c1ccc(C(=O)Nc2sc3c(CN(C)C)c(O)ccc3c2C(N)=O)cc1`, the growth in the assay on EKVX NSCLC is 86.7%; with SN12C renal, 55.9%; in the assay with UO-31 renal, 34.1%; with TK-10 renal, 97.4%; with ACHN renal, 61.3%; in the assay with CAKI-1 renal it was 79.6%. Besides, the growth with A498 renal was 82.5%; in the assay with CCRF-CEM leukemia it was -17.9% (active); in the assay on MOLT-4 leukemia it was 15.2%; in the assay with SR leukemia, -2.24% (active).
With `NC(N)=N/N=C(/c1ccccc1)c1ccc(Cl)cc1`, the growth was 60.6% with EKVX NSCLC; 68.9% with SN12C renal; 95.4% in the assay with UO-31 renal; 94.1% in the assay with TK-10 renal; 104% in the assay on ACHN renal; -17.2% (active) with CAKI-1 renal. Besides, the growth is 56.5% in the assay with A498 renal, 125% with CCRF-CEM leukemia, 125% in the assay with MOLT-4 leukemia and 50.3% with SR leukemia.
Turning to `Oc1[nH]c2ccc(Cl)cc2c1/C=c1/ccc2c(c1)N=C(c1ccc(C(F)(F)F)cc1)N=2`, the growth in the assay on EKVX NSCLC was 87.4%; in the assay on SN12C renal, 88.3%; with UO-31 renal, 62.2%; in the assay on TK-10 renal it was 88.4%; in the assay on ACHN renal, 57%; in the assay on CAKI-1 renal, 54.3%. In addition, the growth with A498 renal is 95.4%; with CCRF-CEM leukemia it was 15.5%; with MOLT-4 leukemia, 21.3%; in the assay on SR leukemia, 25.9%.
Turning to `Nc1cc(Cl)c(S(N)(=O)=O)cc1S(N)(=O)=O`, the growth in the assay with EKVX NSCLC is 111%; in the assay with SN12C renal it was 109%; with UO-31 renal it was 102%; in the assay with TK-10 renal it was 97.5%; with ACHN renal it was 101%; with CAKI-1 renal it was 107%. In addition, the growth in the assay with A498 renal is 116%; in the assay on CCRF-CEM leukemia, 95.7%; in the assay with MOLT-4 leukemia, 158%; in the assay with SR leukemia, 123%.
For `CCCCCCCC/C=C\CCCCCCCCOc1ccccc1CC(=O)NCC[N+]1(C)CCCC1`, the growth with EKVX NSCLC was 93%; with SN12C renal, 49.5%; with UO-31 renal it was 99.2%; in the assay with TK-10 renal, 70.5%; in the assay on ACHN renal, 107%; in the assay on CAKI-1 renal, 97.4%. For the same compound, the growth in the assay on A498 renal was 93.2%; with CCRF-CEM leukemia, 39.3%; with MOLT-4 leukemia, 65%; with SR leukemia, 28%.
`CCOC(=O)c1cc(-c2cccnc2)nc2c(Cl)cc(Cl)cc12`: the growth in the assay with EKVX NSCLC is 96.5%; in the assay on SN12C renal it was 86.6%; in the assay with UO-31 renal, 75%; in the assay with TK-10 renal, 75.7%; in the assay with ACHN renal it was 73.8%; with CAKI-1 renal, 105%. The growth is 103% with A498 renal, 88.9% in the assay with CCRF-CEM leukemia, 98.9% with MOLT-4 leukemia and 117% in the assay on SR leukemia.
In the case of `CCN(CC)c1ccc(CN(CC(=O)c2ccc(Cl)c(Cl)c2)Cc2ccccc2)cc1`, the growth in the assay with EKVX NSCLC is 108%; with SN12C renal, 101%; with UO-31 renal it was 81.9%; in the assay with TK-10 renal, 117%; in the assay with ACHN renal it was 107%; in the assay on CAKI-1 renal, 92.3%. Moreover, the growth in the assay with A498 renal was 92.1%; in the assay with CCRF-CEM leukemia it was 97.8%; in the assay on MOLT-4 leukemia it was 98%; with SR leukemia it was 88.3%.
Consider `CCCOc1ccc2c(c1)CC[C@@H]1[C@@H]2CC[C@@]2(C)[C@H]1CC[C@]2(C)O`, for which the growth in the assay with EKVX NSCLC is 80%; in the assay on SN12C renal it was 82.7%; in the assay with UO-31 renal it was 69.9%; in the assay with TK-10 renal, 69.3%; with ACHN renal it was 93.9%; in the assay on CAKI-1 renal, 62.3%. Further, the growth in the assay on A498 renal was 114%; with CCRF-CEM leukemia, 72.8%; in the assay on MOLT-4 leukemia, 75.9%; in the assay on SR leukemia it was 73%.
In the case of `S=c1[nH]nc2sc3ccccc3n12`, the growth in the assay on EKVX NSCLC is 116%; with SN12C renal, 103%; in the assay with UO-31 renal, 84.2%; with TK-10 renal, 126%; in the assay with ACHN renal, 99.2%; in the assay on CAKI-1 renal, 110%. Besides, the growth was 76.1% in the assay on A498 renal, 100% in the assay with CCRF-CEM leukemia, 92.7% in the assay on MOLT-4 leukemia and 88.5% in the assay on SR leukemia.
For the compound `O=c1cc(-c2cccnc2)oc2c1ccc1ccccc12`, the growth in the assay on EKVX NSCLC was 86.3%; in the assay on SN12C renal it was 80.3%; in the assay on UO-31 renal, 60.5%; with TK-10 renal, 114%; with ACHN renal, 69.6%; in the assay with CAKI-1 renal, 72.9%. Moreover, the growth in the assay with A498 renal was 61.6%; in the assay on CCRF-CEM leukemia, 88.1%; in the assay with MOLT-4 leukemia, 103%; in the assay with SR leukemia, 39.3%.
